Here are results for twelve compounds from PubChem BioAssay (NCATS).

A short description of test [1]: qHTS profiling of the MIPE4 collection as inhibitors of Plasmodium falciparum (DD2) proliferation (AID 743345; call rule not given here). The following applies: P. falciparum Dd2 in erythrocytes, SYBR Green DNA, 72 h; at 28.5 µM (top of the series) unless noted. In short, it runs like this: (§1)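 Erythrocytes infected with P. falciparum (0.3% parasitemia, 2.5% hematocrit) incubated with compounds 72 h at 37 C, 5% CO2. Lysis with saponin/Triton buffer containing SYBR Green I, overnight at room temperature in the dark; DNA fluorescence (485/535 nm) normalised to 0.29 uM artemisinin and DMSO.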

A short description of test [2]: qHTS profiling of the MIPE4 collection as inhibitors of Plasmodium falciparum (DD2) proliferation (Rep 2) (AID 743346; call rule not given here). The settings on record: P. falciparum Dd2 in erythrocytes, SYBR Green DNA, 72 h; at 28.5 µM (top of the series) unless noted. In short, it runs like this: as §1
In general terms: In qHTS, concentration-response curves come from the screen itself.

A short description of test [3]: qHTS profiling of the MIPE4 collection as inhibitors of Plasmodium falciparum (HB3) proliferation (AID 743347; call rule not given here;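 further: plate controls were DMSO vehicle wells for no effect and artemisinin wells for full effect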). The settings on record: P. falciparum HB3 in erythrocytes, SYBR Green DNA, 72 h; at 28.5 µM (top of the series) unless noted. In short, it runs like this: as §1
Test [4] can be described thus: High-throughput drug toxicity screening in the BPDCN cell line Gen2.2 (AID 1224824; call rule not given here;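 further: cells exposed to compounds for 48 h before reading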). The following applies: Gen2.2 BPDCN cells; at 45.8 µM (top of the series) unless noted. In short, it runs like this: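 Readout is ATP luminescence from Gen2.2 cells after two days of drug exposure in serum-containing medium at 37 °C. Values express percent activity, with vehicle defining full signal and 9.2 uM bortezomib defining zero.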

Test [5] is described as follows: High-throughput drug toxicity screening in the BPDCN cell line Cal-1 (AID 1224825; call rule not given here). The following applies: Cal-1 BPDCN cell viability, qHTS; at 45.8 µM (top of the series) unless noted. In short, it runs like this:
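500 Cal-1 cells/well, RPMI + glutamine + 10% FBS (phenol red-free); cpd added by pin tool; 48 h, 37C, 5% CO2; CTG 15 min RT, lumi read. Normalised: DMSO 100%, bortezomib 9.2 uM 0%.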

Test [6] can be described thus: qHTS assay for measurement of the activity of small molecule inhibitors on Zika virus induced Caspase-3 activity in human iPSC derived neural progenitor cells (hNPCs) (AID 1224857). Further: % of control where 0% means no effect; nearly all actives have a fitted effect of over 65% in size. In short, it runs like this: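 Caspase-3/7 induction by a 6-hour ZIKV infection was quantified with a luminescent Caspase-Glo 3/7 reagent incubated 30 minutes at room temperature. Compounds were preincubated with hNPCs for 1 hour; inhibition was calculated against uninfected and infected control wells.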

Test [7] can be described thus: qHTS Screen of the MIPE 4.0 Collection Against Ewings Sarcoma (RDES) (AID 1259252). Further: nearly all actives have a fitted effect of over 35% in size. Further: potency means the concentration at half of the fitted maximal effect. In short, it runs like this:
(§2)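 After a 4 h attachment period in RPMI/5% FBS, cells were pin-dosed with test compounds; DMSO served as negative and 9.2 uM bortezomib (final) as positive control. Luminescent CellTiter-Glo signal at 48 h defined viability.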

Test [8] in a line: qHTS Screen of the MIPE 4.0 Collection Against Ewings Sarcoma (EW8) (AID 1259255).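 Further: 100% = DMSO-treated cells and 0% = medium-only wells without cells; nearly all actives have a fitted effect of over 35% in size.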 The method, boiled down: as §2
Test [9] can be described thus: qHTS assay to identify small molecule inhibitors of chordoma cells - UCH-1 (AID 1259355). Further: on the % scale 0 is the no-effect control and ±100 the full control effect; nearly all actives have a fitted effect of over 55% in size. In short, it runs like this: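 Seed 800 cells per well; incubate overnight at 37 C, 5% CO2. Add test compounds (15 concentrations), then the auranofin–topoisomerase-agent combination. Incubate 48hr, add CellTiter-Glo, wait 30min, read luminescence.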
Test [10] can be described thus: qHTS assay to identify small molecule inhibitors of chordoma cells - UCH-2 (AID 1259356). Further: on the % scale 0 is the no-effect control and ±100 the full control effect.
Test [11] is described as follows: P-glycoprotein substrates identified in KB-3-1 adenocarcinoma cell line, qHTS therapeutic library screen (AID 1346986). Further: nearly all actives have a fitted effect of over 60% in size. In short, it runs like this:
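Cells seeded 500/well in DMEM/10% FCS; compounds pinned in dose-response; 72 h incubation; CellTiter-Glo added, 5 min, luminescence. KB-8-5-11 run ±tariquidar to test reversal of P-gp resistance.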

The nature of test [12]: qHTS Screen of the MIPE 4.0 Collection Against Ewings Sarcoma (TC32) (AID 1259256).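 Further: 100% = DMSO-treated cells and 0% = medium-only wells without cells; nearly all actives have a fitted effect of over 45% in size.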 The method, boiled down:
as §2

A short description of test [13]: qHTS assay for measurement of the activity of small molecule inhibitors on Zika virus induced Caspase-3 activity in human astrocytoma cells (AID 1224859).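 Further: plate controls were ZIKV-infected untreated cells for no effect and uninfected cells for full effect.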 In short, it runs like this: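 In SNB-19 cells plated at 250 cells/well and grown 16-20 h, compounds were applied 1 h before ZIKV (2 FFU/cell). Six hours later caspase-3/7 luminescence was recorded.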
Test [14] can be described thus: qHTS Screen of the MIPE 4.0 Collection Against Ewings Sarcoma (TC71) (AID 1259253). Further: nearly all actives have a fitted effect of over 40% in size. Further: potency means the concentration at half of the fitted maximal effect. The method, boiled down: as §2

Records with an inconclusive call do not appear. Activity calls are given as the source filed them. Unless noted, the call rests on the fitted dose curve; in most records, active means well fitted curve in the direction sought with a large enough effect; inconclusive means small, poorly fitted or top-dose-only effect, or another doubt; inactive means no such curve, though single readings can be large; an effect the other way counts as inactive or inconclusive.

Turning to `CS(=O)(=O)OCCCCOS(C)(=O)=O`, the parasite growth remaining, % of DMSO control (lower = more inhibition) in [1] worked out at 77.1%. Besides, the parasite growth, % of control (lower = inhibition) in [2] amounted to 79.3%. Further, the growth, % of control in [3] was 106%. Besides, in test [4], the cell viability, % of control (lower = more cytotoxic) was 84.6%. Further, the viability (% of control) in test [5] turned out to be 62.5%. The Potency result in test [6], in test [7], in test [8], in test [9] and in test [10] was “inactive” throughout.

Consider `COc1cc(C(C)=O)ccc1OCCCN1CCC(c2noc3cc(F)ccc23)CC1`, for which, in test [1], the parasite growth remaining, % of DMSO control (lower = more inhibition) came out at 54.6%. Also, in [2], the parasite growth, % of control (lower = inhibition) is 40.6%. Moreover, in test [3], the growth, % of control stood at 54.6%. Besides, in test [4], the cell viability, % of control (lower = more cytotoxic) turned out to be 69.7%. In addition, the viability (% of control) in [5] stood at 52.5%. The Potency result in test [6] and in test [11] was “inactive” each time.

For `CC1(C)NC(=O)N(c2ccc([N+](=O)[O-])c(C(F)(F)F)c2)C1=O`, the parasite growth remaining, % of DMSO control (lower = more inhibition) in test [1] is 106%. In addition, the parasite growth, % of control (lower = inhibition) in [2] came to 86.1%. This compound also had a growth, % of control in test [3] of 91%. In test [4], the cell viability, % of control (lower = more cytotoxic) was found to be 204%. In test [5], the viability (% of control) was found to be 105%. Besides, the Potency result in test [6], in test [7], in test [8], in test [12], in test [9] and in [10] was “inactive” each time.

For `Clc1ccc(C(Cn2ccnc2)OCc2ccsc2Cl)c(Cl)c1` (stereo not given), the parasite growth remaining, % of DMSO control (lower = more inhibition) in test [1] worked out at 7.57%. For the same compound, the parasite growth, % of control (lower = inhibition) in test [2] stood at 15.9%. Further, the growth, % of control in test [3] stood at 8.47%. Besides, the cell viability, % of control (lower = more cytotoxic) in test [4] worked out at 75.4%. For the same compound, in test [5], the viability (% of control) worked out at 32.2%. The Potency entry in [6], in test [13], in test [9] and in test [10] was “inactive” each time.

Take `CC(C)[N+]1(C)[C@@H]2CC[C@H]1CC(OC(=O)C(CO)c1ccccc1)C2` (stereo not given in full): the parasite growth remaining, % of DMSO control (lower = more inhibition) in test [1] worked out at 89.9%. Also, in test [2], the parasite growth, % of control (lower = inhibition) came to 77.3%. In [3], this compound registered a growth, % of control of 75%. For the same compound, in test [4], the cell viability, % of control (lower = more cytotoxic) is 31.9%. Besides, the viability (% of control) in test [5] stood at 31.8%. Further, the Potency entry in test [6], in test [7], in [14], in [8], in test [12] and in test [9] was “inactive” throughout. In [10], the Potency entry was “inactive”.

Regarding `Clc1ccc(C(Cn2ccnc2)OCc2c(Cl)cccc2Cl)c(Cl)c1` (stereo not given), in test [1], the parasite growth remaining, % of DMSO control (lower = more inhibition) came to 9.61%. In test [2], the parasite growth, % of control (lower = inhibition) was determined as 14.8%. In test [3], the growth, % of control was found to be 7.46%. Besides, the cell viability, % of control (lower = more cytotoxic) in [4] turned out to be 327%. In test [5], the viability (% of control) stood at 63.4%. Further, the Potency entry in test [6], in test [9] and in test [10] was “inactive” in each case.

As for `Oc1ccc(-c2nc(-c3ccc(F)cc3)c(-c3ccncc3)[nH]2)cc1`, the parasite growth remaining, % of DMSO control (lower = more inhibition) in test [1] amounted to 79.6%. Besides, in test [2], the parasite growth, % of control (lower = inhibition) was found to be 35.5%. For the same compound, the growth, % of control in test [3] is 24.5%. In addition, the cell viability, % of control (lower = more cytotoxic) in [4] is 136%. The viability (% of control) in [5] was determined as 54.8%. For the same compound, the Potency entry in test [6], in [13] and in test [11] was “inactive” each time.

Consider `CCN(CC)CCOc1ccc(Cc2ccccc2)cc1`, for which, in [1], the parasite growth remaining, % of DMSO control (lower = more inhibition) worked out at 74.1%. The parasite growth, % of control (lower = inhibition) in [2] came out at 36.4%. For the same compound, the growth, % of control in test [3] came out at 84.7%. The cell viability, % of control (lower = more cytotoxic) in test [4] stood at 158%. Besides, in test [5], the viability (% of control) is 100%. Moreover, the Potency result in test [6], in [9] and in test [10] was “inactive” throughout. In [7], the Potency was 18.7 µM (active).

With `O=C1CCc2ccc(OCCCCN3CCN(c4cccc(Cl)c4Cl)CC3)cc2N1`, in test [1], the parasite growth remaining, % of DMSO control (lower = more inhibition) was determined as 65.1%. The parasite growth, % of control (lower = inhibition) in test [2] amounted to 53.7%. Besides, the growth, % of control in test [3] was 62.9%. Besides, the cell viability, % of control (lower = more cytotoxic) in [4] turned out to be 498%. The viability (% of control) in test [5] is 110%. In addition, the Potency result in [6], in test [13] and in [10] was “inactive” in each case.

With `C=C(c1ccc(C(=O)O)cc1)c1cc2c(cc1C)C(C)(C)CCC2(C)C`, the parasite growth remaining, % of DMSO control (lower = more inhibition) in [1] stood at 81.7%. Further, in [2], the parasite growth, % of control (lower = inhibition) came out at 105%. Also, in test [3], the growth, % of control worked out at 76.8%. Moreover, in test [5], the viability (% of control) worked out at 89.3%. Moreover, the Potency result in [6], in [13], in test [14], in test [12], in test [9] and in test [10] was “inactive” each time.

Regarding `O=C1c2c(O)cc(O)cc2OC(c2ccc(O)c(O)c2)C1O` (stereo not given), in test [1], the parasite growth remaining, % of DMSO control (lower = more inhibition) is 93.8%. Moreover, the parasite growth, % of control (lower = inhibition) in test [2] is 64.4%. The compound further yielded a growth, % of control in test [3] of 99.5%. In addition, in test [5], the viability (% of control) is 105%. For the same compound, the Potency result in test [6], in [13], in [8] and in [11] was “inactive” each time.

For the compound `COC(=O)C1=C(C)NC(C)=C(C(=O)OC(C)C)C1c1cccc2nonc12` (stereo not given), the parasite growth remaining, % of DMSO control (lower = more inhibition) in test [1] stood at 96.4%. Besides, in [2], the parasite growth, % of control (lower = inhibition) came out at 120%. Moreover, the growth, % of control in test [3] was 99.6%. Besides, the viability (% of control) in test [5] is 105%. The Potency entry in test [6], in [13], in test [9] and in test [10] was “inactive” each time. Further, the Potency in test [7] is 23.5 µM (active); in [14], 26.4 µM (active).
